This is a sample that favours compounds with a hit; in the whole collection about 5.7% have one here.
PI4K2A inh: inhibitors of human PI4K2A | AID 1346378 | actives 0.13% (n = 420,000) | purified PI4K2A, ADP-Glo luminescence, 1 h; active compounds read low | activity change, negative = inhibition, % at 76.9 µM; in the data active = activity change below about -50%; inconclusive = mostly about -30% to -49%;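 note: -100% = wells without enzyme as full effect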
Target sequence (Q9BTU6 whole entry, looked up): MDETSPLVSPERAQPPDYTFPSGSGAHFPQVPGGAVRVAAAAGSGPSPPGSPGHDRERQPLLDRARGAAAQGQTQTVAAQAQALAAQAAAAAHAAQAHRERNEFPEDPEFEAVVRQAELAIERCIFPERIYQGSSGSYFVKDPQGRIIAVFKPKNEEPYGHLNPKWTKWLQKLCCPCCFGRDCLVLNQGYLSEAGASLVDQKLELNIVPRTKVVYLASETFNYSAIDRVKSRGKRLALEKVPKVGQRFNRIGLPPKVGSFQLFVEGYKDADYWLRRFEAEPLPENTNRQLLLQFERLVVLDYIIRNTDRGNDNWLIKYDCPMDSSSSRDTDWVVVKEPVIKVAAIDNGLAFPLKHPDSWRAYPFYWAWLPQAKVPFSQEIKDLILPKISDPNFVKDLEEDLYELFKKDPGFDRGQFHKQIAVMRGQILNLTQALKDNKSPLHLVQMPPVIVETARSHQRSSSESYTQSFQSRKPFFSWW
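PI4K2A activity was measured by ADP-Glo luminescence: enzyme (4 ug/mL stock) and phosphatidylinositol (1.2 mM stock) in Tris pH 7.5/MgCl2/EGTA/Triton X-100 buffer were reacted with ATP (300 microM stock) for one hour at ambient temperature.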
Giardia killer: Giardia lamblia killing | Giardia lamblia trophozoite viability | activity change, % at 7.66 µM, hits read low | actives 0.15% (n = 340,000) | AID 540267; in the data active = activity change below about -80%; inconclusive = between about -30% and that limit;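 note: parasites exposed to compound for two days anaerobically before the ATP read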
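Media and compound were dispensed first, then trophozoites at 100 cells/well; plates sat 48 hrs at 37 deg C without oxygen before ATP luminescence reagent was added and read after 15-30 min at room temperature.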
Nrf2 block: Nrf2 pathway inhibition; A549 ARE-Fluc reporter, luciferase luminescence, 18-24 h; Potency, µM (series often up to 46 µM), for inactives: at the top dose activity change, negative = inhibition, most hits filed as inhibitors; actives 2.1% (n = 360,000); AID 504444; note: potency is the fitted concentration of half-maximal effect; nearly all actives have a fitted effect of over 60% in size
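Cells were seeded and rested 2 h, then exposed to compounds for 18-24 h. CellTiter-Fluor was read first as a viability measure. BugLite was added 15 min before the final luminescent read of ARE-luciferase activity in A549 cells.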
KB-V1 cytotox: kills drug-selected multidrug resistant KB-V1 cells. actives 3.4% (n = 400,000). KB-V1 MDR cells viability, CellTiter-Glo, 72 h. Potency, µM (top dose mostly 46.1 µM), usual class: cytotoxic; note: potency is the fitted concentration of half-maximal effect; nearly all actives have a fitted effect of over 60% in size
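Potencies derive from concentration-effect curves fitted to normalized luminescence (CellTiter-Glo) of KB-V1 cells treated for 72 h at 37 degrees C in phenol-red-free DMEM containing 10% FBS.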
A549 tox: counter-screen for Nrf2 inhibitors: cytotoxicity in A549 cells; A549 ARE-Fluc cells, CellTiter-Fluor viability, 18-24 h; Potency, µM (top dose mostly 46 µM), without a hit: at the highest dose activity change, negative = cytotoxicity, usual class: inhibitors; actives 0.16% (n = 390,000); note: potency is the fitted concentration of half-maximal effect
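A549 ARE_Fluc cells in 5% FBS OPTI-MEM were exposed to compounds in concentration-response for 18-24 h at 37 deg C. Viability was read by CellTiter-Fluor fluorescence (Ex 405/Em 525) after 30 min, before the luciferase read.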
KB-3-1 tox: kills parental KB-3-1 adenocarcinoma cells; actives 1.4% (n = 400,000); KB-3-1 viability, CellTiter-Glo ATP luminescence, 72 h; Potency, µM (titrated, usually from 46.1 µM), actives largely listed as cytotoxic; note: potency is the fitted concentration of half-maximal effect; nearly all actives have a fitted effect of over 60% in size
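72 h, 37 °C compound treatment of KB-3-1 parental cells; CellTiter-Glo added, 10 min, luminescence read. Data corrected against DMSO-only plates and normalized before curve fitting.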
Numbers without * were called inactive; i = inactive; u = inconclusive; x = no result given. Unless noted, calls come from the whole dose curve; as a rule, active = well fitted curve in the direction sought with a large enough effect; inconclusive = small, poorly fitted or top-dose-only effect, or another doubt; inactive = no such curve, though single readings can be large; an effect the other way counts as inactive or inconclusive. Unless noted, % is set by controls: 0 for no effect and ±100 for the full control effect.

SMILES	PI4K2A inh	Giardia killer	Nrf2 block	KB-V1 cytotox	A549 tox	KB-3-1 tox
COc1ccc(NC(=O)C(=O)NCCC2CCCCN2S(=O)(=O)c2cccs2)cc1 (centres undefined)	-2	3	-4%	1.8µM*	u	2.6µM*
CCOC(=O)c1csc(NC(=O)c2ccc(OCC)cc2)n1	3	-7	21µM*	u	-23%	u
Cc1ccc(Nc2nc(Nc3ccc(C)cc3)nc(SC3=NCCS3)n2)cc1	6	14	u	i	-22%	i
Cc1ccc(C(=O)N2CCN(c3ncccn3)CC2)cc1S(=O)(=O)N1CCCCC1	-4	11	3%	23µM*	-13%	i
Cc1noc(C)c1CSCC(=O)N1CCN(c2ccc(F)cc2)CC1	-5	11	u	2.9µM*	12%	u
Cc1ccc(C(=O)CN(Cc2ccccc2)C2=NCCS2)cc1	4	-8	2%	16µM*	-1%	i
O=C(Nc1ccccc1)C1=C[C@@H](c2csc3ccccc23)C[C@@H](OCc2ccc(CO)cc2)O1	-1	-25	16µM*	u	-1%	u
CC1CCCCN1C(=O)CSc1nnc(-c2cccnc2)n1C1CCCCC1 (centres undefined)	1	1	x	15µM*	2%	i
O=C(Nc1scc(-c2ccc(Br)cc2)c1C(=O)O)c1ccccc1F	4	8	10µM*	u	-11%	u
CC(C)(C)C(=O)OC12CCCN(C1)/C(=C/c1cccc(Cl)c1)C2 (centres undefined)	5	x	x	x	x	x
COc1ccc(C(=O)C2CCCN(Cc3cnc(N4CCOCC4)s3)C2)cc1F (centres undefined)	-3	-11	u	u	0%	i
COc1cc2c(cc1NC(=O)c1cccc(Br)c1)CCCC2	-1	5	1%	i	2%	i
Cc1ccc(/C=C2\CC(C)CC3=C2NC(=S)NC3c2ccc(C)cc2)cc1 (centres undefined)	-3	-6	3%	i	2%	i
Cc1ccc(CN2C(=O)C3(SCC(=O)N3c3ccc(C)c(C)c3)c3ccccc32)cc1 (centres undefined)	-5	x	u	18µM*	-22%	21µM*
O=C1NC(c2ccccc2O)Nc2ccccc21 (centres undefined)	4	11	u	i	17%	i
CCN(CC)C(=O)c1sc(NC(=O)c2ccoc2C)c(C(=O)OC)c1C	2	14	-21%	i	2%	i
Brc1ccc2c(c1)OCCOCCOCCOCCOCCOCCO2	-2	26	-30%	6.5µM*	-12%	i
COc1ccc(OC)c(CN2C(=O)CCCC2(C)c2nnnn2C2CCCC2)c1 (centres undefined)	1	x	x	x	x	x
CSc1ccc(/C=C/C(=O)Nc2ccccc2)cc1	-52*	u	u	i	0%	i
O=S(=O)(Nc1nc2ccccc2[nH]1)c1ccccc1	2	16	4%	21µM*	-6%	i
O=C(Nc1ccc(Cl)cc1)C1CCN(c2nc3ccccc3nc2C(F)(F)F)CC1	-6	x	u	u	-9%	i
O=C(Nc1ccc2c(c1)OCCO2)c1ccc(Br)s1	1	-16	u	13µM*	-20%	18µM*
COc1ccc(-n2cnc3cc(C(=O)NCCC4=CCCCC4)ccc32)cc1	2	x	x	i	-1%	i
CC(C)(C)n1ncc2c(=O)n(CC(=O)NCc3ccc(F)cc3)cnc21	0	-8	u	9.2µM*	u	9.2µM*
CCOC(=O)c1c2c(n(Cc3ccccc3)c1C)C(=O)C(=O)c1ccccc1-2	u	7	u	3.3µM*	u	2.9µM*
SMILES	PI4K2A inh	Giardia killer	Nrf2 block	KB-V1 cytotox	A549 tox	KB-3-1 tox
O=C1Nc2ccccc2C1(c1ccc(O)cc1)c1ccc(O)cc1	-3	x	x	x	x	x
CCN(CC)c1ccc(/C=C/c2cc(Cl)nc3ccccc23)cc1	x	x	x	i	x	i
CCc1ccc(N2C(=O)CSC23C(=O)N(Cc2cccc(F)c2)c2ccccc23)cc1 (centres undefined)	2	x	-8%	12µM*	0%	u
COc1cc(/C=C2\C(=O)N(C)C(=S)N2C)ccc1O	2	5	12%	i	-22%	u
CCOc1ccccc1-n1c(SCC(=O)N2CCCc3ccccc32)nnc1-c1cccnc1	3	5	13%	7.3µM*	-3%	i
Cc1ccc2ccc(Cl)cc2n1	-3	x	x	x	x	x
COc1ccc(S(=O)(=O)c2c(Nc3cccc(C)c3C)sc(C(=O)c3ccccc3)c2N)cc1	-2	x	-7%	x	-15%	x
Cc1cc2c(s1)c1cnn(Cc3c(F)ccc(F)c3Cl)c(=O)c1n2C	x	x	5%	x	-4%	x
Cc1cc(Br)ccc1NC(=O)CN(C)C(=O)COc1cccc2c1OC(C)(C)C2	3	-9	21µM*	i	0%	i
Cc1ccc(NC(=O)CSc2nc3ccccc3c(=O)n2CCCC(=O)N2CCCC2)cc1	-2	5	-29%	u	-9%	6.3µM*
Cc1ccc(NC(=O)c2ccc3nc[nH]c3c2)nc1	-9	u	-3%	i	-9%	u
COc1cc(NC(=O)Cn2c(=O)ccc3cc(S(=O)(=O)N4CCCC4)ccc32)cc(OC)c1	3	x	x	i	-1%	i
O=C(COc1ccc(Cl)cc1)Nc1cccc(S(=O)(=O)NC2=NCCCCC2)c1	1	-1	26µM*	i	-18%	i
CCOc1ccccc1-c1nnc2n1N=C(c1ccc(OC)c(OC)c1)CS2	x	x	u	x	1%	x
Cc1cccc(NC(=O)CN(C)CC(=O)NC(c2ccccc2)c2ccccc2)c1C	1	11	12%	3.3µM*	-3%	i
CCC(CC)C(=O)Oc1c(Sc2ccccc2[N+](=O)[O-])c(C)nn1C(C)(C)C	-4	-6	4%	15µM*	15%	i
COc1ccc(N(C(=O)c2ccccc2C)S(=O)(=O)c2cccs2)cc1	0	-26	13%	1.3µM*	-20%	0.82µM*
Cc1cccc(OCCCCc2c(C)n[nH]c2C)c1	-8	-3	x	i	2%	i
O=C(c1ccccc1Oc1ccccc1)N1CCC(Oc2cccnc2)CC1	-2	x	x	x	x	x
Cc1ccc(N(C(=O)c2snc(C(N)=O)c2N)C(C(=O)NCCC(C)C)c2ccco2)cc1 (centres undefined)	6	8	23µM*	u	u	i

Source: PubChem (National Center for Advancing Translational Sciences (NCATS))
